Reference: PubChem BioAssay (Tox21)
Values joined by “and” are separate entries in the source; they are usually repeats but may differ in a detail not shown here. Equal entries are not always repeated. Results filed as inconclusive are left out. The source holds several records for some structures; these can differ, active in one and inactive in another. Active and inactive are the calls of the source. Unless noted, the call rests on the fitted dose curve; in most records, active means well fitted curve in the direction sought with a large enough effect in the repeat runs; inconclusive means weak or mixed curves; inactive means no such curve, though single readings can be large; an effect the other way counts as inactive or inconclusive.

What was measured:
[1] = qHTS assay to identify small molecule agonists of the androgen receptor (AR) signaling pathway in the presence of an antagonist - cell viability counter screen (AID 1259379); further: nearly all actives have a fitted effect of over 25% in size; further: potency means the concentration at half of the fitted maximal effect
Outline: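 Cytotoxicity counter-screen run in the same wells as the nilutamide-challenged (3.0 µM final) AR agonist assay in MDA-kb2 cells. Compounds tested at 15 concentrations for 16 h, 37 °C without CO2; CellTiter-Fluor fluorescence read.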

[2] = qHTS assay to identify small molecule agonists of the estrogen receptor beta (ER-beta) signaling pathway - cell viability counter screen (AID 1259380); further: nearly all actives have a fitted effect of over 30% in size; further: potency means the concentration at half of the fitted maximal effect
Outline: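 Cell viability counter screen: CellTiter-Glo luminescence (30 min, room temperature) measured in the same wells as the beta-lactamase readout, after 16 hr compound exposure at 37C of ER-beta-bla HEK293T cells in 2% charcoal-stripped FBS medium.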

[3] = qHTS assay to identify small molecule antagonists of the estrogen receptor beta (ER-beta) signaling pathway - cell viability counter screen (AID 1259382); further: nearly all actives have a fitted effect of over 55% in size; further: potency means the concentration at half of the fitted maximal effect
Outline: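 Cytotoxicity was measured in the same wells by CellTiter-Glo luminescence after 30 min at room temperature. Cells were ER-beta-bla HEK293T in charcoal-stripped serum, given compound together with 1 nM E2 and incubated 16 h at 37C.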

[4] = qHTS assay to identify small molecule agonists or antagonists of the thyroid stimulating hormone receptor (TSHR) signaling pathway - wild type cell line counter screen (AID 1259384; calls by dose curve)
Outline: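 Counter screen in untransfected Hek293: compounds (15-point titration, triplicate) plus phosphodiesterase inhibitor Ro20-1724 added after 18 h plating; 30 min RT. Intracellular cAMP via competitive d2/cryptate immunoassay, 1 h incubation.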

[5] = target: Thyrotropin receptor (Homo sapiens) (UniProt P16473); assay: qHTS assay to identify small molecule antagonists of the thyroid stimulating hormone receptor (TSHR) signaling pathway (AID 1259385; calls by dose curve; further: nearly all actives have a fitted effect of over 20% in size)
Outline: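 Antagonist mode: compound-treated TSHR-expressing HEK293 cells were stimulated with 1.5 ng/mL TSH (final) in presence of Ro20-1724 for 30 min at RT. HTRF cAMP detection after 1 h; each compound tested at 15 concentrations, triplicate.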

[6] = qHTS assay to identify small molecule agonists of the estrogen receptor alpha (ER-alpha) signaling pathway in the presence of an antagonist - cell viability counter screen (AID 1259386); further: nearly all actives have a fitted effect of over 30% in size; further: potency means the concentration at half of the fitted maximal effect
Outline: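 Compounds tested at 15 concentrations for 22 h at 37C alongside 10.0nM (final) ICI-182,780 antagonist, in VM7Luc4E2 cells grown in phenol red-free, charcoal-stripped medium. Viability read by CellTiter-Fluor fluorescence after 1 h reagent incubation.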

[7] = target: Progesterone receptor (Homo sapiens) (UniProt P06401); assay: qHTS assay to identify small molecule agonists of the progesterone receptor (PR) signaling pathway (AID 1346784; calls by dose curve; further: nearly all actives have a fitted effect of over 30% in size)
Outline: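 The screen uses PR-UAS-bla HEK 293T cells in charcoal-stripped serum (2%). Compounds are applied for 16 hr at 37C after a 6 hr pre-incubation, and reporter activity is detected with a FRET beta-lactamase substrate after 2 hr at room temperature.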

[8] = target: Progesterone receptor (Homo sapiens) (UniProt P06401); assay: qHTS assay to identify small molecule antagonists of the progesterone receptor (PR) signaling pathway (AID 1346795; active means well fitted inhibition curve with a large enough effect in the signal ratio in the repeat runs, not every such curve was filed as active; the % refers to the signal ratio; further: potency means the concentration at half of the fitted maximal effect)
Outline: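 After 6 hr plating at 37C in 2% stripped-serum medium, PR-UAS-bla HEK293T cells got compounds, then 1 nM R5020. Sixteen hours later, LiveBLAzer substrate was applied for 2 hr at room temperature and fluorescence was recorded.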

[9] = qHTS assay to identify small molecule antagonists of the progesterone receptor (PR) signaling pathway - cell viability counter screen (AID 1346798); further: nearly all actives have a fitted effect of over 50% in size; further: potency means the concentration at half of the fitted maximal effect
Outline: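 Viability was determined by ATP-based luminescence (CellTiter-Glo) in PR-UAS-bla HEK293T cells cultured in 2% charcoal-stripped serum and incubated 16 hr with compounds under R5020 stimulation.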

[10] = qHTS assay to identify small molecule agonists of the progesterone receptor (PR) signaling pathway - cell viability counter screen (AID 1346799; calls by dose curve; further: nearly all actives have a fitted effect of over 45% in size; further: potency means the concentration at half of the fitted maximal effect)
Outline: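 Viability was scored by ATP luminescence (CellTiter-Glo, 30 min, room temperature) in the same wells used for the reporter readout, after 16 hr compound exposure of PR-UAS-bla HEK293T cells.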

[11] = qHTS assay to identify small molecule antagonists of the TGF-beta/Smad signaling pathway - cell viability counter screen (AID 1346824); further: nearly all actives have a fitted effect of over 50% in size; further: potency means the concentration at half of the fitted maximal effect
Outline: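 Cytotoxicity counter-screen run in the same wells as the beta-lactamase Smad reporter read: CellTiter-Glo luminescence after 30 min at room temperature. HEK 293T SBE-bla cells had 5 hr compound exposure at 37 C with TGF-beta1 (0.25 ng/mL stock).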

[12] = qHTS assay to identify small molecule agonists of the TGF-beta/Smad signaling pathway - cell viability counter screen (AID 1346829); further: nearly all actives have a fitted effect of over 45% in size; further: potency means the concentration at half of the fitted maximal effect
Outline: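 Here the cytotoxicity of library compounds is measured in SBE-bla HEK 293T cells treated for 5 hr, using CellTiter-Glo added to wells already read for the beta-lactamase reporter.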

[13] = qHTS assay to identify small molecule agonists of the TGF-beta/Smad signaling pathway (AID 1346859; active means well fitted activation curve with a large enough effect in the signal ratio in the repeat runs, not every such curve was filed as active; the % refers to the signal ratio; further: series mostly up to about 77 µM)
Outline: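 Dual-wavelength fluorescence (460/530 nm emission) quantified beta-lactamase expression under the Smad binding element in HEK 293T cells following 5 hr compound treatment at 37 C.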

[14] = target: Thyrotropin-releasing hormone receptor (Homo sapiens) (UniProt P34981); assay: qHTS assay to identify small molecule antagonists of the thyrotropin-releasing hormone receptor (TRHR) signaling pathway (AID 1346877; active means well fitted inhibition curve with a large enough effect in the repeat runs, not every such curve was filed as active; further: series mostly up to about 51 µM)
Outline: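 Antagonist mode: after a 5 min room-temperature compound exposure, cells were stimulated with 1 nM (final) TRH. Dye-loaded TRHR-HEK293 cells were used, and calcium-dependent fluorescence was followed for 3 min, with 15-point titrations run in triplicate.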

[15] = target: Thyrotropin-releasing hormone receptor (Homo sapiens) (UniProt P34981); assay: qHTS assay to identify small molecule agonists of the thyrotropin-releasing hormone receptor (TRHR) signaling pathway (AID 1346891; calls by dose curve;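 further: HEK293 cells expressing TRHR with calcium dye readout; series mostly up to about 58 µM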)
Outline: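 Kinetic fluorescence (3 min, 1 s intervals) reported intracellular calcium after compound transfer onto TRHR-Hek293 cells pre-loaded with dye for 2 h at 37 °C.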

[16] = Human pregnane X receptor (PXR) small molecule agonists, qHTS cell viability counter screen (AID 1346977); further: nearly all actives have a fitted effect of over 50% in size; further: potency means the concentration at half of the fitted maximal effect
Outline: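 HepG2 cells stably carrying the PXR-Luc reporter are cultured with 5% charcoal-stripped FBS and treated with compounds for 24hr. CellTiter-Fluor is added at 23hr and fluorescence is read after 1hr.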

[17] = target: Estrogen receptor (Homo sapiens) (UniProt P03372); assay: qHTS assay to identify small molecule agonists of the estrogen receptor alpha (ER-alpha) signaling pathway in the presence of an antagonist (AID 1259383; calls by dose curve; further: top concentration of the series differs between compounds; nearly all actives have a fitted effect of over 15% in size)
Outline: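 Agonist-mode confirmation run in the presence of 10.0nM (final) ICI-182,780 antagonist. The reporter was ERE-driven luciferase in VM7Luc4E2 cells, grown in charcoal-stripped serum. Cells were exposed to 15-concentration compound series for 22hr, then ONE-Glo luminescence was read.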

Measured: Potency

Chain of Estrogen receptor (Homo sapiens) (P03372 whole entry, looked up): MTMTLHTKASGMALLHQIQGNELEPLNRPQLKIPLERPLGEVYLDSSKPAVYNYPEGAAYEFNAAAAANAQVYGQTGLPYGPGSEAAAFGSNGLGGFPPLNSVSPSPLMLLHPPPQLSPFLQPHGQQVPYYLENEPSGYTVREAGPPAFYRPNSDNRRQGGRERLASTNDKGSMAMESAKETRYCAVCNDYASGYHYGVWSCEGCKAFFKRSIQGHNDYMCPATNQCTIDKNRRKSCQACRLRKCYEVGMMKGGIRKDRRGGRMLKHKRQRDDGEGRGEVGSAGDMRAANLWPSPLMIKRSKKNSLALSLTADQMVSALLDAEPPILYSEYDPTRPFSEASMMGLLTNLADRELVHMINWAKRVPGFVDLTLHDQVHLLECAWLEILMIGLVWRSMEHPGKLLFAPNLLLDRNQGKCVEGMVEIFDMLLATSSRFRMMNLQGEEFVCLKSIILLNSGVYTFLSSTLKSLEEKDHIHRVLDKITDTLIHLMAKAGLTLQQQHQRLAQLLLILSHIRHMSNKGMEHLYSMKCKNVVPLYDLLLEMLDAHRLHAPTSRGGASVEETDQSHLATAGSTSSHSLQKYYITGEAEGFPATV
Chain of Thyrotropin receptor (Homo sapiens) (P16473 whole entry, looked up): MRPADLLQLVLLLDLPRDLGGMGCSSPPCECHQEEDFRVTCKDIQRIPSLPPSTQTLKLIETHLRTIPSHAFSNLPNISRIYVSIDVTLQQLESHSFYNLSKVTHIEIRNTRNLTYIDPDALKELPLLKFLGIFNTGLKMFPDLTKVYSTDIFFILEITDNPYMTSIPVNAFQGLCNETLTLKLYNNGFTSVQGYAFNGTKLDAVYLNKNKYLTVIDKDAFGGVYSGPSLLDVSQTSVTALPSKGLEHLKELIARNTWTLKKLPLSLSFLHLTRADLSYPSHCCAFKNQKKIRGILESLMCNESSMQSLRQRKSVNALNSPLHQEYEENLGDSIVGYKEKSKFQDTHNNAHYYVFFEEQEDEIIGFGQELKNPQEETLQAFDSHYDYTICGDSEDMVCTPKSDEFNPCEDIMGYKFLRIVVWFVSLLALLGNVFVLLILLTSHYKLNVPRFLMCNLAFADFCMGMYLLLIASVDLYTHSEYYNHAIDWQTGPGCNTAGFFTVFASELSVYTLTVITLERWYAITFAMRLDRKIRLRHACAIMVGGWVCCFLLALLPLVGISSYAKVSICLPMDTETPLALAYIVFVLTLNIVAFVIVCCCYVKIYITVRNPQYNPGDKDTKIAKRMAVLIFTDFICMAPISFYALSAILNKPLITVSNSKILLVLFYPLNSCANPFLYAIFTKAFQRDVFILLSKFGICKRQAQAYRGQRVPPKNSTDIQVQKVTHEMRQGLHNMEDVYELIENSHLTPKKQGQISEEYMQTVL
Chain of Progesterone receptor (Homo sapiens) (P06401 whole entry, looked up): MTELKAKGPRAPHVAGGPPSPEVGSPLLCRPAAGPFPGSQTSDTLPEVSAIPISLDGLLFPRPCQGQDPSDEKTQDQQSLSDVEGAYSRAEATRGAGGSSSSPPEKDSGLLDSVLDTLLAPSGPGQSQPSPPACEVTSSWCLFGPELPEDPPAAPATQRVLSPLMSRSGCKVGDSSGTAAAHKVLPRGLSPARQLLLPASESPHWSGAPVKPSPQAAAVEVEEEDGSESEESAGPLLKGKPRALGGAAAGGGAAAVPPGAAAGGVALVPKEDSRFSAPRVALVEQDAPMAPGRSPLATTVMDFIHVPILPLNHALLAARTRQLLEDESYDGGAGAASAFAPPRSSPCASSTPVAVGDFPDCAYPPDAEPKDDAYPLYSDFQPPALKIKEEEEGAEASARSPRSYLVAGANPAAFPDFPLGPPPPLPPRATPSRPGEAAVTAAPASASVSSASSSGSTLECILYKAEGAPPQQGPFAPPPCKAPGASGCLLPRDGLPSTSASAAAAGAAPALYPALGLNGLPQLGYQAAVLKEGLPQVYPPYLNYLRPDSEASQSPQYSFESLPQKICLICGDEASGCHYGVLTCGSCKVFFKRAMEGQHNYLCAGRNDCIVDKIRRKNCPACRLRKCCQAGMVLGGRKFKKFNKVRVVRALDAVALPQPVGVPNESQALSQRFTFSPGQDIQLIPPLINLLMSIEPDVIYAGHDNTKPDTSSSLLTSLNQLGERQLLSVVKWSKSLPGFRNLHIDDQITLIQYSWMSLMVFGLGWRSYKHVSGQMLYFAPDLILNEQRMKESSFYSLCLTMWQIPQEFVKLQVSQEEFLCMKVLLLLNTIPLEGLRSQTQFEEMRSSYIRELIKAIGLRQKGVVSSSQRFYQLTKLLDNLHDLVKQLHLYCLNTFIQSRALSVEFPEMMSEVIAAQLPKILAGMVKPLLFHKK
Chain of Thyrotropin-releasing hormone receptor (Homo sapiens) (P34981 whole entry, looked up): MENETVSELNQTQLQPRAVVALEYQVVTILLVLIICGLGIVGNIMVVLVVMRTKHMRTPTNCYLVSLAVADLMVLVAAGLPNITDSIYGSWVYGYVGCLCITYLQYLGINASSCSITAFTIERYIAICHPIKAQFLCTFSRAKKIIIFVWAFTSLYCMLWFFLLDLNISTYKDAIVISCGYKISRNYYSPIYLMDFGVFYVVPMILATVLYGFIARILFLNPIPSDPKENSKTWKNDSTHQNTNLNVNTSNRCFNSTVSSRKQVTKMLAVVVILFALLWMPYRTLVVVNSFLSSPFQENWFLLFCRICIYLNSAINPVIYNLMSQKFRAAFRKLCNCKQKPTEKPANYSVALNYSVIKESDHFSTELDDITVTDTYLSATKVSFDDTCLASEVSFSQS

Clc1ccc(C(Cl)(Cl)Cl)cc1
inactive: [1] | [2] | [3] | [4] | [5] | [6] | [7] | [8] | [9] | [10] | [11] | [12] | [13] | [14] | [15] | [16]

C[N+](C)(C)C
inactive: [1] | [2] | [3] | [17] | [4] | [5] | [6] | [7] | [8] | [9] | [10] | [11] | [12] | [13] | [14] | [15] | [16]

N#CCCCCC#N
inactive: [1] | [2] | [3] | [4] | [5] | [6] | [7] | [8] | [9] | [10] | [11] | [12] | [13] | [14] | [15] | [16]

Cl
inactive: [1] | [2] | [3] | [6] | [7] | [8] | [9] | [10] | [11] | [12] | [13] | [16]

CC(C)(O)C#N
inactive: [1] | [2] | [3] | [4] | [5] | [6] | [7] | [8] | [9] | [10] | [11] | [12] | [13] | [14] | [15] | [16]

ClC(Cl)=C(Cl)C(Cl)=C(Cl)Cl
inactive: [1] | [2] | [3] | [17] | [4] | [5] | [6] | [7] | [8] | [9] | [10] | [11] | [12] | [13] | [14] | [15] | [16]

c1ccc(C2CO2)cc1 (stereo not given)
inactive: [1] | [2] | [3] | [4] | [5] | [6] | [7] | [8] | [9] | [10] | [11] | [12] | [13] | [14] | [15] | [16]

Nc1ccc2ccccc2c1
inactive: [1] | [2] | [3] | [6] | [7] | [8] | [9] | [10] | [11] | [12] | [13] | [14] | [15] | [16]

NN=C(N)N
inactive: [1] | [2] | [3] | [6] | [7] | [8] | [9] | [10] | [11] | [12] | [13] | [16]

CCOP(=O)(O)OCC (tested in a mixture with another compound)
inactive and 24.1 µM (active): [16]
inactive and 54.5 µM (active): [12]
inactive and 48.2 µM (active): [2]
inactive and 27.1 µM (active): [1]
inactive and 30.4 µM (active): [3]
inactive and 60.6 µM (active): [6] | [8]
inactive: [7] | [9] | [10] | [13]

CNC(=S)S
inactive: [1] | [2] | [3] | [4] | [5] | [6] | [7] | [8] | [9] | [10] | [11] | [12] | [13] | [14] | [15] | [16]

CC[n+]1c(-c2ccccc2)c2cc(N)ccc2c2ccc(N)cc21
inactive: [17] | [7] | [11] | [12] | [13] | [14] | [15]
active: [1] 24.2 µM and 10.6 µM | [2] 1.53 µM and 1.06 µM | [6] 48.3 µM and 26.6 µM | [8] 38.4 µM | [9] 5.31 µM | [10] 3.76 µM | [16] 27.2 µM

CC(C)(c1ccccc1)c1ccc(O)c(C(C)(C)c2ccccc2)c1
active: [2] 21.5 µM and 30.6 µM | [3] 24.1 µM and 30.6 µM | [6] 68 µM | [9] 17.1 µM and 48.6 µM | [10] 42.9 µM and 27.3 µM | [11] 54.4 µM and 43.6 µM | [12] 48.5 µM and 43.6 µM | [16] 35.5 µM and 48.6 µM
inactive: [17] | [4] | [5] | [14] | [15]
